Positions count from the first letter of the chain named.
Legend:
Assay in all cases: yeast three-hybrid, YBZ-1, SC-Leu-His + 0.5 mM 3-AT, 4 days
Details in all cases: tags: N-Gal4 AD-HA kept; label: inside an RPR1-promoter hybrid RNA with tandem MS2 sites; ssRNA
PUM1 PUF domain R2-VFV = PUM1 PUF domain R2-VFV (Homo sapiens, UniProt Q14671 828-1176, N899V;Y900F;Q903V)
Procedure, shortened: (§1)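 Repeat regions from input (SC-Leu) and selection (SC-Leu-His + 0.5 mM 3-AT) plates were PCR-amplified and Illumina-sequenced after four days of growth. The cells were strain YBZ-1 with a LexA–MS2 coat fusion and a HIS3 reporter, co-expressing Pumilio-1 PUF domain libraries and matching RNA elements from a centromeric plasmid. The interaction score is the log change in variant frequency from input to selection, taken in log2 with a pseudocount of 1 for absent variants.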

PUM1 PUF domain R6-TWV = target: T1, PUM1 PUF domain R6-TWV (Homo sapiens, UniProt Q14671 828-1176, N1043T;Y1044W;Q1047V)
T1 sequence: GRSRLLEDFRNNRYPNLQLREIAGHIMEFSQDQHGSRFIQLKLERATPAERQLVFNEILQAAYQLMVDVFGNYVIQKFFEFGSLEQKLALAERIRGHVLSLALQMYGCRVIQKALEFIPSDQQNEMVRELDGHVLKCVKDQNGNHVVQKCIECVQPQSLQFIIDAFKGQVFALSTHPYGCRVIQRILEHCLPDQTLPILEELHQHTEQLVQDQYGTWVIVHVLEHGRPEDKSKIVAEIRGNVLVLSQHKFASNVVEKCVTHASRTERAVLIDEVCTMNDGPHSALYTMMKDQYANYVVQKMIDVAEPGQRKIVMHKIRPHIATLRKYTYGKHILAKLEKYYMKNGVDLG
Procedure, shortened: as §1

PUM1 PUF domain R4-TNG = PUM1 PUF domain R4-TNG (Homo sapiens, UniProt Q14671 828-1176, N971T;H972N;Q975G)
Procedure, shortened: as §1

PUM1 PUF domain R4-HRV = PUM1 PUF domain R4-HRV (Homo sapiens, UniProt Q14671 828-1176, N971H;H972R;Q975V)
Procedure, shortened: as §1

PUM1 PUF domain R4-PYT = PUM1 PUF domain R4-PYT (Homo sapiens, UniProt Q14671 828-1176, N971P;H972Y;Q975T)
Procedure, shortened: as §1

PUM1 PUF domain R4-WSA = PUM1 PUF domain R4-WSA (Homo sapiens, UniProt Q14671 828-1176, N971W;H972S;Q975A)
Procedure, shortened: as §1

PUM1 PUF domain R5-NRR = PUM1 PUF domain R5-NRR (Homo sapiens, UniProt Q14671 828-1176, C1007N;Q1011R)
Procedure, shortened: as §1

PUM1 PUF domain R5-KGW = PUM1 PUF domain R5-KGW (Homo sapiens, UniProt Q14671 828-1176, C1007K;R1008G;Q1011W)
Procedure, shortened: as §1

PUM1 PUF domain R5-RYK = PUM1 PUF domain R5-RYK (Homo sapiens, UniProt Q14671 828-1176, C1007R;R1008Y;Q1011K)
Procedure, shortened: as §1

PUM1 PUF domain R4-LHS = PUM1 PUF domain R4-LHS (Homo sapiens, UniProt Q14671 828-1176, N971L;Q975S)
Procedure, shortened: as §1

PUM1 PUF domain R1-KAR = PUM1 PUF domain R1-KAR (Homo sapiens, UniProt Q14671 828-1176, S863K;R864A;Q867R)
Procedure, shortened: as §1

PUM1 PUF domain R1-KGQ = PUM1 PUF domain R1-KGQ (Homo sapiens, UniProt Q14671 828-1176, S863K;R864G)
Procedure, shortened: as §1

PUM1 PUF domain R3-ERS = PUM1 PUF domain R3-ERS (Homo sapiens, UniProt Q14671 828-1176, C935E;Q939S)
Procedure, shortened: as §1

PUM1 PUF domain R4-ACC = PUM1 PUF domain R4-ACC (Homo sapiens, UniProt Q14671 828-1176, N971A;H972C;Q975C)
Procedure, shortened: as §1

PUM1 PUF domain R6-TFT = target: T2, PUM1 PUF domain R6-TFT (Homo sapiens, UniProt Q14671 828-1176, N1043T;Y1044F;Q1047T)
T2 sequence: T1 sequence with W217F, V220T
Procedure, shortened: as §1

PUM1 PUF domain R5-FFV = PUM1 PUF domain R5-FFV (Homo sapiens, UniProt Q14671 828-1176, C1007F;R1008F;Q1011V)
Procedure, shortened: as §1

PUM1 PUF domain R1-RMQ = PUM1 PUF domain R1-RMQ (Homo sapiens, UniProt Q14671 828-1176, S863R;R864M)
Procedure, shortened: as §1

PUM1 PUF domain R8-CYP = PUM1 PUF domain R8-CYP (Homo sapiens, UniProt Q14671 828-1176, N1122C;Q1126P)
Procedure, shortened: as §1

PUM1 PUF domain R8-MYW = PUM1 PUF domain R8-MYW (Homo sapiens, UniProt Q14671 828-1176, N1122M;Q1126W)
Procedure, shortened: as §1

PUM1 PUF domain R5-SLH = PUM1 PUF domain R5-SLH (Homo sapiens, UniProt Q14671 828-1176, C1007S;R1008L;Q1011H)
Procedure, shortened: as §1

With “GGCUAGAACUAGUGGAUCCCCCGGCGCCCGGCGGCUCGAGCCCGGGUAAGUGUAAAAAGUCUGCAUGCCGCCGGGCGCCAUGCCUGCAGGUCGACUCUAGAAAACAUG” as the sequence, how does the binding signal (PUM1 PUF domain R2-VFV) read?
Its binding signal is 5.17 log2 enrichment (interaction score).

“GGCUAGAACUAGUGGAUCCCCCGGCGCCCGGCGGCUCGAGCCCGGGUAAGUGAAAAUAGUCUGCAUGCCGCCGGGCGCCAUGCCUGCAGGUCGACUCUAGAAAACAUG” was tested. Which binding signal (PUM1 PUF domain R6-TWV) did it give?
The binding signal was 2.6 log2 enrichment (interaction score).

Which binding signal (PUM1 PUF domain R4-TNG) does the source give for “GGCUAGAACUAGUGGAUCCCCCGGCGCCCGGCGGCUCGAGCCCGGGUAAGUGUACAUAGUCUGCAUGCCGCCGGGCGCCAUGCCUGCAGGUCGACUCUAGAAAACAUG” here?
The binding signal was 0.22 log2 enrichment (interaction score).

And the binding signal (PUM1 PUF domain R4-HRV)?
Its binding signal is 1.98 log2 enrichment (interaction score).

And the binding signal (PUM1 PUF domain R4-PYT)?
The binding signal was 6.02 log2 enrichment (interaction score).

And the binding signal (PUM1 PUF domain R4-WSA)?
The binding signal was 2.8 log2 enrichment (interaction score).

For “GGCUAGAACUAGUGGAUCCCCCGGCGCCCGGCGGCUCGAGCCCGGGUAAGUGUCAAUAGUCUGCAUGCCGCCGGGCGCCAUGCCUGCAGGUCGACUCUAGAAAACAUG”, which binding signal (PUM1 PUF domain R5-NRR) is on record?
The binding signal was 6.16 log2 enrichment (interaction score).

And the binding signal (PUM1 PUF domain R5-KGW)?
The binding signal was 3.14 log2 enrichment (interaction score).

And the binding signal (PUM1 PUF domain R5-RYK)?
Its binding signal is 4.4 log2 enrichment (interaction score).

Which binding signal (PUM1 PUF domain R4-TNG) does the source give for “GGCUAGAACUAGUGGAUCCCCCGGCGCCCGGCGGCUCGAGCCCGGGUAAGUGUAUAUAGUCUGCAUGCCGCCGGGCGCCAUGCCUGCAGGUCGACUCUAGAAAACAUG” here?
Its binding signal is 2.66 log2 enrichment (interaction score).

And the binding signal (PUM1 PUF domain R4-HRV)?
Its binding signal is 2.89 log2 enrichment (interaction score).

What about the binding signal (PUM1 PUF domain R4-PYT) of the same sequence?
Its binding signal is 7.53 log2 enrichment (interaction score).

And the binding signal (PUM1 PUF domain R4-LHS)?
Its binding signal is 3.86 log2 enrichment (interaction score).

What about the binding signal (PUM1 PUF domain R4-WSA) of the same sequence?
Its binding signal is 2.96 log2 enrichment (interaction score).

What does the source list for “GGCUAGAACUAGUGGAUCCCCCGGCGCCCGGCGGCUCGAGCCCGGGUAAGUGUAAAUUGUCUGCAUGCCGCCGGGCGCCAUGCCUGCAGGUCGACUCUAGAAAACAUG”?
binding signal (PUM1 PUF domain R1-KAR): 6.7 log2 enrichment (interaction score); binding signal (PUM1 PUF domain R1-KGQ): 5.42 log2 enrichment (interaction score)

“GGCUAGAACUAGUGGAUCCCCCGGCGCCCGGCGGCUCGAGCCCGGGUAAGUGUAAGUAGUCUGCAUGCCGCCGGGCGCCAUGCCUGCAGGUCGACUCUAGAAAACAUG” was tested. Which binding signal (PUM1 PUF domain R3-ERS) did it give?
The binding signal was 2.54 log2 enrichment (interaction score).

“GGCUAGAACUAGUGGAUCCCCCGGCGCCCGGCGGCUCGAGCCCGGGUAAGUGUAAAUAGUCUGCAUGCCGCCGGGCGCCAUGCCUGCAGGUCGACUCUAGAAAACAUG” was tested. Which binding signal (PUM1 PUF domain R1-KAR) did it give?
Its binding signal is 2.23 log2 enrichment (interaction score).

And the binding signal (PUM1 PUF domain R4-ACC)?
Its binding signal is 2.56 log2 enrichment (interaction score).

And the binding signal (PUM1 PUF domain R6-TFT)?
Its binding signal is 3.71 log2 enrichment (interaction score).

And the binding signal (PUM1 PUF domain R4-PYT)?
The binding signal was 4.57 log2 enrichment (interaction score).

And the binding signal (PUM1 PUF domain R5-FFV)?
The binding signal was 2.23 log2 enrichment (interaction score).

What about the binding signal (PUM1 PUF domain R4-WSA) of the same sequence?
The binding signal was 1.33 log2 enrichment (interaction score).

What about the binding signal (PUM1 PUF domain R5-RYK) of the same sequence?
Its binding signal is 3.8 log2 enrichment (interaction score).

How did the binding signal (PUM1 PUF domain R1-KGQ) turn out when “GGCUAGAACUAGUGGAUCCCCCGGCGCCCGGCGGCUCGAGCCCGGGUAAGUGUAAAUCGUCUGCAUGCCGCCGGGCGCCAUGCCUGCAGGUCGACUCUAGAAAACAUG” was run?
The binding signal was 4.94 log2 enrichment (interaction score).

And the binding signal (PUM1 PUF domain R1-RMQ)?
Its binding signal is 5.34 log2 enrichment (interaction score).

With “GGCUAGAACUAGUGGAUCCCCCGGCGCCCGGCGGCUCGAGCCCGGGUAAGUGUAAAUGGUCUGCAUGCCGCCGGGCGCCAUGCCUGCAGGUCGACUCUAGAAAACAUG” as the sequence, how does the binding signal (PUM1 PUF domain R1-KGQ) read?
Its binding signal is 2.56 log2 enrichment (interaction score).

Which results are given for “GGCUAGAACUAGUGGAUCCCCCGGCGCCCGGCGGCUCGAGCCCGGGUAAGCGUAAAUAGUCUGCAUGCCGCCGGGCGCCAUGCCUGCAGGUCGACUCUAGAAAACAUG”?
binding signal (PUM1 PUF domain R8-CYP): 4.27 log2 enrichment (interaction score); binding signal (PUM1 PUF domain R8-MYW): 2.44 log2 enrichment (interaction score)

How did the binding signal (PUM1 PUF domain R5-SLH) turn out when “GGCUAGAACUAGUGGAUCCCCCGGCGCCCGGCGGCUCGAGCCCGGGUAAGUGUGAAUAGUCUGCAUGCCGCCGGGCGCCAUGCCUGCAGGUCGACUCUAGAAAACAUG” was run?
The binding signal was 3.2 log2 enrichment (interaction score).

Source: article PMC8384837, “Expanding the binding specificity for RNA recognition by a PUF domain”
